MBNL1-CUG inh: blocks human MBNL1 binding to CUG repeat RNA | Q9NR56 | TR-FRET MBNL1-His/biotin-(CUG)12 binding, 665/545 ratio | Potency, µM (series often up to 57.5 µM), for inactives: at the top dose activity change, negative = inhibition, usual class: inhibitors | actives 0.036% (n = 280,000) | AID 2675; active means well fitted inhibition curve with a large enough effect in the signal ratio, with a control signal flat, not every such curve was filed as active; inconclusive means small, poorly fitted or top-dose-only effect, or effect the other way, or a change in a side signal; inactive means no such curve, though single readings can be large or run the other way; the % refers to the signal ratio; further: potency means the concentration at half of the fitted maximal effect; on the % scale 0 is the no-effect control and ±100 the full control effect
Target sequence (Q9NR56 whole entry, looked up): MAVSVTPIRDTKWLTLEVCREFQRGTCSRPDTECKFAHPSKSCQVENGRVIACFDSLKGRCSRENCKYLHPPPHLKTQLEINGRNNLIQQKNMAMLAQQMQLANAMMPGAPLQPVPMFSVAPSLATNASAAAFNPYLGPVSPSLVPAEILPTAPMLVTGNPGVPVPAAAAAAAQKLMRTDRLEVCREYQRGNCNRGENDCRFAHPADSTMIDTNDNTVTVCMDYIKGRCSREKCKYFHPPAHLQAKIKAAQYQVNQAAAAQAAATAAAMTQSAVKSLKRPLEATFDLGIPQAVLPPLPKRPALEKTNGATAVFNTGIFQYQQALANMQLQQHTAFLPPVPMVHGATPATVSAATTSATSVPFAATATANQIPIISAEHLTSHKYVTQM
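TR-FRET between His-tagged MBNL1 and biotin-(CUG)12 RNA, detected with Tb anti-His antibody (0.055 ng/ul) and streptavidin-XL665 (5 nM), 60 min at room temperature. Compounds titrated 92 nM to 58 uM; 665/545 nm ratio normalized to buffer and complex controls.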
Menin MLL FP FL: inhibitors of human menin-MLL interaction, wild-type MLL peptide; 290,000 tested, under 10 active; FP activity change, % at 61.4 µM; Fluorescence polarization, fluorescein-MLL peptide displacement from menin; active means well fitted curve in the direction sought with a large enough effect in the polarisation, not every such curve was filed as active; inconclusive means small, poorly fitted or top-dose-only effect, or effect the other way, or a change in a side signal; inactive means no such curve, though single readings can be large or run the other way; the % refers to the polarisation; further: % of control where 0% means no effect
Menin-MLL TR inh: displaces Texas Red mutant MLL peptide from human menin; actives 0.23% (n = 270,000); Potency, µM (series often up to 61.6 µM), for the others: at the top dose FP activity change, negative = inhibition, actives largely listed as inhibitors; Menin + Texas Red MLL mutant peptide, fluorescence polarization; active means well fitted inhibition curve with a large enough effect in the polarisation, with a control signal flat, not every such curve was filed as active; inconclusive means small, poorly fitted or top-dose-only effect, or effect the other way, or a change in a side signal; inactive means no such curve, though single readings can be large or run the other way; the % refers to the polarisation; further: potency means the concentration at half of the fitted maximal effect; % of control where 0% means no effect
CBFb RUNX1 block: inhibitors of human CBF-beta and RUNX1 interaction | AlphaScreen CBFb-His/RUNX1-biotin binding, biochemical | 230,000 tested, under 10 active | Potency, µM (highest dose often 59.8 µM), for inactives: top-dose activity, negative = inhibition, usual class: inhibitors | AID 1477; active means well fitted curve in the direction sought with a large enough effect; inconclusive means small, poorly fitted or top-dose-only effect, or effect the other way, or another doubt; inactive means no such curve, though single readings can be large or run the other way; further: % of control where 0% means no effect
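CBF-beta (His) and RUNX1 (biotin), 30 nM each; 20 min preassociation; + compound, 15 min; + beads 50 ng each (Ni, streptavidin), 90 min; RT; AlphaScreen read.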
CXXC DNA block: MLL CXXC-DNA interaction inhibition | MLL-CXXC / FITC-HOXA9 DNA fluorescence polarization | AID 2662 | actives 0.037% (n = 290,000) | Potency, µM (titrated, usually from 115 µM), for the others: at the highest dose activity change, negative = inhibition, most hits filed as inhibitors | Q03164; active means well fitted inhibition curve with a large enough effect in the polarisation, with a control signal flat, not every such curve was filed as active; inconclusive means small, poorly fitted or top-dose-only effect, or effect the other way, or a change in a side signal; inactive means no such curve, though single readings can be large or run the other way; the % refers to the polarisation; further: potency means the concentration at half of the fitted maximal effect
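Purified MLL-CXXC (added from a 7 uM solution) was preincubated 5 min at ambient with pinned compounds in 50 mM Tris-HCl pH 7.5, 50 mM NaCl, 1 mM DTT, 0.05% BSA. Fluorescein-labeled HOX-A9 DNA (50 nM solution) followed, 30 min, then polarization read.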
The depositor's hits bear a star; ! = repeats disagree. This excerpt belongs to a sample that is enriched for hits.

Screening CCc1nnc(SCC(=O)N2CCCc3ccccc32)nc1CC returned MBNL1-CUG inh -13%, Menin MLL FP FL 1, Menin-MLL TR inh inconclusive, CBFb RUNX1 block 8% and CXXC DNA block 15%.
`O=C1c2cccc3cc([N+](=O)[O-])cc(c23)C(=O)N1CCN1CCCC1` gave MBNL1-CUG inh inconclusive, Menin MLL FP FL inconclusive, Menin-MLL TR inh -12%, CBFb RUNX1 block 5% and CXXC DNA block inconclusive.
For C/C(=N\NC(=O)c1ccc(Cl)c(Cl)c1)c1ccc(Br)s1 the results were MBNL1-CUG inh 2%, Menin MLL FP FL 2, Menin-MLL TR inh 11µM*, CBFb RUNX1 block -1% and CXXC DNA block 5%.
Screening O=C1c2ccccc2C(=O)C1c1ccc(F)cc1 returned Menin MLL FP FL -1, Menin-MLL TR inh -1% and CXXC DNA block -9%.
`CC(C)(C)n1nnnc1C(c1cccs1)N1CCCC2(CCCCC2)C1` (centres undefined) gave MBNL1-CUG inh inconclusive, Menin MLL FP FL 2, Menin-MLL TR inh -17%, CBFb RUNX1 block 12% and CXXC DNA block 1%.
`O=C(Nc1ccc(OC(=O)c2ccccc2)c(-c2nc3ccccc3s2)c1)c1ccccc1` gave MBNL1-CUG inh 1%, Menin MLL FP FL 2, Menin-MLL TR inh 18µM*, CBFb RUNX1 block 3% and CXXC DNA block 51%.
Screening CCOC(=O)c1c(N)nn(C(=O)C(C)C)c1-c1ccc(OC)cc1 returned MBNL1-CUG inh 2%, Menin MLL FP FL 2, Menin-MLL TR inh 0%, CBFb RUNX1 block 7% and CXXC DNA block -1%.
Screening CCN1/C(=C/c2sc(-c3ccccc3C)c[n+]2C)Sc2ccccc21 returned MBNL1-CUG inh inconclusive, Menin MLL FP FL -2, Menin-MLL TR inh 25µM*, CBFb RUNX1 block -1% and CXXC DNA block 0%.
`CC1(C)C(=O)Nc2ccccc2N1C(=O)COc1ncnc2ccccc12` gave MBNL1-CUG inh -1%, Menin MLL FP FL -2, Menin-MLL TR inh 12%, CBFb RUNX1 block -1% and CXXC DNA block 10%.
Screening CCc1nnc(NC(=O)C2CCCN(c3nc(C)cc(C)n3)C2)s1 (centres undefined) returned MBNL1-CUG inh 49%, Menin MLL FP FL 0, Menin-MLL TR inh -7%, CBFb RUNX1 block -4% and CXXC DNA block -1%.
Screening CCn1cc([N+](=O)[O-])c(C(=O)N2N=C(c3ccc4ccccc4c3)CC2c2cc(Br)ccc2O)n1 (centres undefined) returned MBNL1-CUG inh 1%, Menin MLL FP FL -3, Menin-MLL TR inh 11µM*, CBFb RUNX1 block -23% and CXXC DNA block 18%.
`COc1ccc2nc(NC(=O)C3CCN(S(=O)(=O)c4cccs4)CC3)sc2c1` gave MBNL1-CUG inh 2%, Menin MLL FP FL 0, CBFb RUNX1 block -2% and CXXC DNA block 15%.
COc1cccc(/C=N/NC(=O)c2cc(-c3cccn3C)n[nH]2)c1 was read as MBNL1-CUG inh -4%, Menin MLL FP FL 2, Menin-MLL TR inh 35µM*, CBFb RUNX1 block -21% and CXXC DNA block 13%.
For O=C(NCC1([N+](=O)[O-])CN(C(=O)c2ccccc2)CN(C(=O)c2ccccc2)C1)c1ccccc1 the results were MBNL1-CUG inh -1%, Menin MLL FP FL -1, Menin-MLL TR inh 1%, CBFb RUNX1 block 6% and CXXC DNA block -8%.
Screening COc1ccc2nc(NC(=O)C3CCCN(S(=O)(=O)c4cccs4)C3)sc2c1 (centres undefined) returned MBNL1-CUG inh -1%, Menin MLL FP FL -3, Menin-MLL TR inh 22µM*, CBFb RUNX1 block -10% and CXXC DNA block 27%.
CCOC(=O)CCCCC(=O)c1[nH]c(=O)[nH]c1CSCCO was read as MBNL1-CUG inh 3.5µM*, Menin MLL FP FL -1, Menin-MLL TR inh 5%, CBFb RUNX1 block inconclusive and CXXC DNA block 4%.
For Cc1ccc(NC(=O)Nc2cccnc2)cc1Cl the results were MBNL1-CUG inh -28%, Menin MLL FP FL 3, Menin-MLL TR inh inconclusive and CXXC DNA block 28%.
O=C(CNCC1CCCO1)Nc1ccc(N2CCCCCC2)cc1 (centres undefined) was read as MBNL1-CUG inh 8%, Menin MLL FP FL 2, Menin-MLL TR inh 14µM*, CBFb RUNX1 block 5% and CXXC DNA block 8%.
`CCN1/C(=C/c2ccc3cc(C)ccc3[n+]2CC)Sc2ccccc21` gave Menin MLL FP FL inconclusive, Menin-MLL TR inh inconclusive, CBFb RUNX1 block -27% and CXXC DNA block inconclusive.
For O=C(CC1SC(=NCCc2ccccc2)N(/N=C/c2cccs2)C1=O)Nc1ccc(Cl)cc1 (centres undefined) the results were MBNL1-CUG inh -13%, Menin MLL FP FL 4, Menin-MLL TR inh 40µM*, CBFb RUNX1 block -14% and CXXC DNA block 19%.
For COc1ccc(-c2cc(=O)c3ccc(O)cc3o2)cc1 the results were Menin MLL FP FL 3, Menin-MLL TR inh 22µM*! and CBFb RUNX1 block -2%.
Screening CC1=CC(C#N)(C#N)C(C#N)(C#N)C(c2ccccc2)N1 (centres undefined) returned MBNL1-CUG inh 23%, Menin MLL FP FL inconclusive, Menin-MLL TR inh -7%, CBFb RUNX1 block -10% and CXXC DNA block 40µM*.
For COc1ccc(-c2cc(-c3cccs3)c(C#N)c(SCC(=O)NCc3ccco3)n2)cc1 the results were MBNL1-CUG inh 17%, Menin MLL FP FL 3, Menin-MLL TR inh -27%, CBFb RUNX1 block -5% and CXXC DNA block -21%.
For Cc1nc(N=Nc2cc([N+](=O)[O-])ccc2Cl)c(COP(=O)(O)O)c(C=O)c1O the results were Menin MLL FP FL -2, Menin-MLL TR inh inconclusive and CBFb RUNX1 block inconclusive.
For O=C(c1nc2ncccn2n1)N1CCN(c2ccccc2)CC1 the results were MBNL1-CUG inh -3%, Menin MLL FP FL 1, Menin-MLL TR inh 30%, CBFb RUNX1 block -2% and CXXC DNA block -1%.
`CCOC(=O)CCCCC(=O)c1[nH]c(=O)[nH]c1CSc1nc(-c2ccccc2)c(C#N)c(=O)[nH]1` gave MBNL1-CUG inh 7.1µM*, Menin MLL FP FL 0, Menin-MLL TR inh 26%, CBFb RUNX1 block -13% and CXXC DNA block 5%.
`COc1ccc(NCc2ccc(OC)c(Cn3ccnc3)c2)c(OC)c1` gave MBNL1-CUG inh 10%, Menin MLL FP FL 4, Menin-MLL TR inh 13µM* and CXXC DNA block 11%.
`O=C(C[n+]1ccc(/C=C/c2ccccc2)cc1)c1ccc2c(c1)OCCO2` gave MBNL1-CUG inh inconclusive, Menin MLL FP FL 12, CBFb RUNX1 block -3% and CXXC DNA block 3%.

Screening results (PubChem)
